From PubChem BioAssay
Shown are actives, neighbours in structure and some others; about 12% of the full set was active somewhere.
JMJD2A Tudor inh – inhibitors of human JMJD2A Tudor domain; AlphaScreen JMJD2A-Tudor / H3K4me3 peptide binding; AID 504339; Potency, µM (top dose mostly 114 µM), for inactives: at the highest dose activity change, negative = inhibition, actives largely listed as inhibitors; O75164; hit rate 4.4% among 390,000; also: % is scaled to controls: 0 for no effect and ±100 for the full control effect; nearly all actives have a fitted effect of over 50% in size
Sfp inh – inhibitors of Bacillus subtilis Sfp phosphopantetheinyl transferase; Q9F4F7; Biochemical Sfp PPTase activity, qHTS; hit rate 3.5% among 310,000; Potency, µM, for the others: largest response in the series, negative = inhibition, hits mostly inhibitors;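 also: the enzyme is Sfp with the accession as filed and its product quenches rhodamine fluorescence; 0% = enzyme reaction without inhibitor and -100% = no enzyme wells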
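Buffer: 50 mM Hepes-Na pH 7.6, 10 mM MgCl2, 0.01% Nonidet P-40, 0.01% BSA. Enzyme 15 nM, pre-exposed to compound 15 min; substrates then added and fluorescence change tracked over 30 min.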
G9a inh – G9a (human) methyltransferase inhibition | G9a H3K9 monomethylation, AlphaScreen, 2 h | Potency, µM (top dose mostly 102 µM), for the others: top-dose activity, negative = inhibition, most hits filed as inhibitors | hit rate 8.8% among 350,000; also: % is scaled to controls: 0 for no effect and ±100 for the full control effect; nearly all actives have a fitted effect of over 75% in size
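G9a (20 nM) was preincubated 15 min with compound, then reacted 2 h at room temperature with 500 nM biotin-H3K9 peptide and 20 µM SAM. Monomethyl-H3K9 detected by AlphaScreen using anti-H3K9me1 antibody.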
HP1b binding inh – blocks HP1-beta chromodomain binding to methylated histone tails | P83916 | hit rate 0.56% among 390,000 | Potency, µM (top dose mostly 114 µM), inactives show top-dose activity change, negative = inhibition, hits mostly inhibitors | AlphaScreen HP1-beta / biotin-H3K9me3 peptide binding; also: nearly all actives have a fitted effect of over 70% in size
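AlphaScreen: HP1-beta (50 nM) preformed 30 min with biotin-H3(1-18)K9me3 peptide (50 nM) in PBS pH 7.4, 0.01% Tween-20. Compound added for 30 min at RT, then streptavidin donor/nickel chelate acceptor beads (10 ug/mL) for 30 min.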
PLK1 PBD block – inhibitors of human PLK1 polo-box domain binding. P53350. Plk1 PBD binding of FITC phosphopeptide, fluorescence polarization. Potency, µM, for inactives: max response, negative = inhibition, usual class: inhibitors. hit rate 2.8% among 360,000; also: series mostly up to about 57 µM; % is scaled to controls: 0 for no effect and ±100 for the full control effect; nearly all actives have a fitted effect of over 65% in size
BAZ2B block – BAZ2B (human) inhibition; Q9UIF8; AlphaScreen BAZ2B-H3K14Ac peptide displacement; Potency, µM (highest dose often 114 µM), for inactives: at the highest dose activity change, negative = inhibition, hits mostly inhibitors; hit rate 4.4% among 360,000; also: % is scaled to controls: 0 for no effect and ±100 for the full control effect; nearly all actives have a fitted effect of over 60% in size
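AlphaScreen luminescence quantifies BAZ2B engagement of H3K14Ac peptide; the protein and biotinylated peptide are both at 50 nM final, buffer PBS pH 7.4 with 0.01% Tween-20, all steps at room temperature.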
An asterisk follows results filed as active; ? = inconclusive; . = not tested or not shown; [ ] = dose if it differs, or a comment. Calls follow the shape of the dose curve; as a rule, active = well fitted curve in the direction sought with a large enough effect; inconclusive = small, poorly fitted or top-dose-only effect, or another doubt; inactive = no such curve, though single readings can be large; an effect the other way counts as inactive or inconclusive. Potency is read from the fitted curve at half-maximal effect.

SMILES | JMJD2A Tudor inh | Sfp inh | G9a inh | HP1b binding inh | PLK1 PBD block | BAZ2B block
CN(C)c1ccc(NC(=S)Nc2ccc3c(c2)c(=O)n(C)n3-c2ccc(C(C)(C)C)cc2)cc1 | . | . | . | . | 27µM* | .
CCN(CC)c1ccc(/C=C/C(=O)c2cccnc2)cc1 | ? | 11% | -13% | 21% | -12% | ?
Cc1cccc(NC(c2ccc(O)cc2)c2ccc3ccc(C)nc3c2O)n1 (centres undefined) | 45µM* | ? | 4.5µM* | ? | 4.2µM* | ?
Cc1ccccc1NS(=O)(=O)c1ccc(C)c(C(N)=O)c1 | 13% | 19% | 0% | 29% | 0% | -2%
Cc1occc1C(=O)NCc1ccc(C(=O)O)o1 | -3% | 50µM* | 4%[12.7 µM] | 30% | -4% | -1%
O=C(CCS(=O)(=O)c1ccccc1)N(Cc1cccnc1)c1nc2c(Cl)cccc2s1 | -15% | . | -7%[59 µM] | 45% | . | 2%
O=C(CN1CCN(c2ccccc2F)CC1)Nc1ccccc1F | -14% | 5% | 50µM* | 36% | -9% | -14%
COc1ccc2nc(C)cc(Nc3ccc(C(=O)O)cc3)c2c1 | -1% | -6% | 22%[2.33 µM] | 69% | -7% | 5%
COc1ccc2cc(C(c3nnnn3CCc3ccccc3)N3CCCC(C)C3)c(=O)[nH]c2c1 (centres undefined) | ? | -19% | 45µM* | 41% | -4% | 4%
NS(=O)(=O)c1cccc(Nc2nc3ccccc3nc2NS(=O)(=O)c2ccc(Cl)cc2)c1 | -10% | . | . | 26%[57 µM] | 17µM* | .
Cc1nc2nc[nH]c2cc1Br | 10% | 6% | -7% | 18% | -4% | -14%
CN(c1ccccc1)S(=O)(=O)c1nnc(NC(=O)COc2ccccc2)s1 | -26% | 13% | ? | 50% | -10% | -25%
CCS(=O)(=O)c1ccc2oc(SCC(=O)NC34CC5CC(CC(C5)C3)C4)nc2c1 | -12% | -4% | -10% | 19% | -4% | 56µM*
CCNc1nc(C#N)nc(N2CCOCC2)n1 | -12%[57.1 µM] | . | . | 25%[57 µM] | . | .
Cc1cc(SCNC(=O)c2ccccc2)nc(C(C)C)n1 | 9% | ? | 32µM* | 30% | 24µM* | -7%
CCC(=O)Nc1ccc(NC(=O)Cc2ccccc2)cn1 | -4% | 4% | 56µM* | 16% | -5% | ?
COC(=O)c1ccccc1NC(=O)CSc1nc(O)c(-c2ccccc2)c(=O)[nH]1 | -2%[57.1 µM] | 19% | -4%[59 µM] | 40% | -10% | ?
Cc1cc(=O)[nH]c(N2CCCC2)n1 | -7% | 13% | 17%[59 µM] | 25% | -7% | -33%
CCc1ccc(C(=O)c2cn(CC(=O)Nc3cc(C)ccc3C)c3nc(C)ccc3c2=O)cc1 | -31% | . | 2%[59 µM] | -8% | . | -2%
CSc1nc(O)c(C(c2ccc(C)cc2)c2c(O)nc(SC)[nH]c2=O)c(=O)[nH]1 | -15% | -2% | 40µM* | 15% | ? | -21%
COCCN(C(=O)CSc1nnc(C)n1Cc1ccccc1)c1c(N)n(Cc2ccccc2)c(=O)[nH]c1=O | ? | 6% | ? | -12% | 27µM* | .
CCOC(=O)CCCCCC(=O)Nc1ccc2c(c1)C(=O)N([C@@H](C)CO)C[C@@H](C)[C@H](CN(C)C(=O)Nc1ccccc1)OCCCC[C@H](C)O2 | . | . | . | . | -14% | .
Cc1sc2nc(CN3CCOCC3)nc(N3CCOCC3)c2c1C | ? | ? | 3.5µM* | ? | -5% | 50µM*
c1ccc2sc(N3CCN(Cc4nnnn4CC4CCCO4)CC3)nc2c1 (centres undefined) | -12% | -7% | 28µM* | 26% | -7% | .
COc1cc(OC)c(NC(=O)Nc2cc(C)on2)cc1Cl | . | 12% | . | . | . | .
SMILES | JMJD2A Tudor inh | Sfp inh | G9a inh | HP1b binding inh | PLK1 PBD block | BAZ2B block
CC1Cn2c(C(=O)NCc3cccc(Br)c3)cc3cccc(c32)S1 (centres undefined) | 34% | . | 29%[59 µM] | 76% | . | 12%
Nn1cc(-c2ccccc2)nc1SCC(=O)NC1CCS(=O)(=O)C1 (centres undefined) | -14% | 4% | -39%[59 µM] | 47% | -8% | -25%
Nc1c(C(=O)NCCc2ccccc2)sc2nc(N3CCOCC3)c3c(c12)CCCC3 | -6% | 22µM* | 16µM* | 79% | -25% | -1%
Cc1ccnc(NS(=O)(=O)c2ccc(NC(=O)c3cc(=O)c4ccc(C)c(C)c4o3)cc2)n1 | -28% | . | -47%[59 µM] | 1% | . | -1%
Cc1nc(SCc2ccc(F)cc2)c2oc3ccccc3c2n1 | 18% | 1% | . | 67% | -10% | 4%
O=C(NCc1ccccc1)c1ccc2c(=O)[nH]c3c(C(=O)NCC4CCCO4)sc(=S)n3c2c1 (centres undefined) | ? | -16% | 45µM* | ? | ? | 40µM*
C=C(CC1([C@@H](NP(=O)(c2ccccc2)c2ccccc2)[C@H]2C[C@@H]2CCN(C(=O)OCC)S(=O)(=O)c2ccc(C)cc2)CC1)c1ccccc1 | . | 19% | . | . | . | .
CCOc1cc(/C=C2/N=C(C)C(C(=O)OC)=C2O)ccc1O | -13% | -4% | 45µM* | 6% | 39% | -10%
O=C(NNC(=S)NC(=O)c1ccccc1[N+](=O)[O-])c1ccccc1[N+](=O)[O-] | -8% | -2% | ? | 4% | -29% | -5%
O=C(COC(=O)c1ncc(Cl)c(Cl)c1Cl)NC1CCCCCC1 | -3% | . | 40µM* | 19% | -4% | 23%
Cc1noc(-c2ccc(-c3noc(-c4ccc(C(F)(F)F)cc4)n3)cc2)n1 | -12% | . | 26%[59 µM] | 9%[57 µM] | . | 7%
COc1cc2cc(CN(Cc3nnnn3Cc3ccco3)C3CCCCC3)c(=O)[nH]c2cc1OC | ? | 10µM* | 40µM* | -16% | ? | -10%
CC1c2cccn2CCN1S(=O)(=O)c1ccccc1 (centres undefined) | -36% | . | -8%[2.33 µM] | 11% | -4% | ?
Cc1cc(C)c(C#N)c(SCc2ccccc2[N+](=O)[O-])n1 | -13% | -6% | 10µM* | 27% | ? | -33%
O=C(CN1c2ccccc2Sc2ccccc21)NNC(=S)Nc1ccc(Cl)cc1 | ? | 5% | 28µM* | ? | -13% | ?
COc1cccc(CN(C(=O)c2oc3ccc(Br)cc3c2C)C2CCS(=O)(=O)C2)c1 (centres undefined) | -18% | . | -43%[59 µM] | 17% | . | -11%
CCCCCC(=O)Nc1cc(S(=O)(=O)N2CCCCC2)ccc1N1CCCCC1 | -2% | . | . | 4% | 0% | .
CCCC(=O)C1=C(c2ccccc2)C(C#N)(C#N)C(C#N)=C1N | ? | 28µM* | 25µM* | -19% | 7.5µM* | 50µM*
